Measurements taken from PubChem BioAssay.
Unmarked numbers belong to inactive results. Activity calls are given as the source filed them. Unless noted, no stated cut-off is given here; in the data, active means inhibition above about 33%; inactive means the rest.

Legend:
[1] = StAR promoter reporter inhibitors, counter-screen for LRH-1 inverse agonist project, cell-based, luminescence, high throughput (AID 651611; in the data active means inhibition above about 28%); conditions: StAR promoter luciferase reporter counterscreen, at 3.6 µM, active compounds read high
[2] = target: Nuclear receptor subfamily 5 group A member 2 (Homo sapiens) (UniProt O00482); experiment: NR5A2 activity suppression in reporter cells – cell-based, luminescence, confirmation (AID 651613; in the data active means inhibition above about 42%;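 further: HEK293T cells co-transfected with LRH-1 and StAR promoter luciferase reporter; 0% = vehicle wells and 100% = parental cells lacking receptor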); conditions: cell-based LRH-1 luciferase reporter, inverse agonism; at 3.6 µM; active compounds read high
Nuclear receptor subfamily 5 group A member 2 (Homo sapiens), sequence (O00482 whole entry, looked up): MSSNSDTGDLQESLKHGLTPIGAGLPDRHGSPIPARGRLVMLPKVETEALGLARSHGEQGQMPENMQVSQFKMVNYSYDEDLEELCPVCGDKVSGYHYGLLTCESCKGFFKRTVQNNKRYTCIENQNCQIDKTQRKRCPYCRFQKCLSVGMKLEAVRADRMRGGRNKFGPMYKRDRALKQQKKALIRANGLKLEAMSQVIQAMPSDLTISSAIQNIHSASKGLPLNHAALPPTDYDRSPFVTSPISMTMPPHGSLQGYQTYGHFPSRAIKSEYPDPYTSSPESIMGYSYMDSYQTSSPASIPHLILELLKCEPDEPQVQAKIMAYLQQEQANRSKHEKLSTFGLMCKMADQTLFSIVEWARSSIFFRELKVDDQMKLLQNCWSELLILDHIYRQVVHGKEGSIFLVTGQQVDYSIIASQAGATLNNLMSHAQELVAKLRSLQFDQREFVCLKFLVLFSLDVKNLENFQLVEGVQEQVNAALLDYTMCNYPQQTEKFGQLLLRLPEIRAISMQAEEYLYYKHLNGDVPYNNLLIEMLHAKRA

[3] = target: Steroidogenic factor 1 (Homo sapiens) (UniProt Q13285); experiment: inverse agonism at SF1 nuclear receptor – cell-based, luminescence, high throughput, counter-screen for LRH-1 inverse agonist project (AID 651614; in the data active means inhibition above about 44%;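 further: cells cotransfected with StAR promoter reporter and SF1 expression vector; 0% = vehicle on cells with receptor and 100% = vehicle on cells lacking receptor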); conditions: cell-based SF1 luciferase reporter, at 3.6 µM, active compounds read high
Steroidogenic factor 1 (Homo sapiens), sequence (Q13285 whole entry, looked up, the tested form may be a part): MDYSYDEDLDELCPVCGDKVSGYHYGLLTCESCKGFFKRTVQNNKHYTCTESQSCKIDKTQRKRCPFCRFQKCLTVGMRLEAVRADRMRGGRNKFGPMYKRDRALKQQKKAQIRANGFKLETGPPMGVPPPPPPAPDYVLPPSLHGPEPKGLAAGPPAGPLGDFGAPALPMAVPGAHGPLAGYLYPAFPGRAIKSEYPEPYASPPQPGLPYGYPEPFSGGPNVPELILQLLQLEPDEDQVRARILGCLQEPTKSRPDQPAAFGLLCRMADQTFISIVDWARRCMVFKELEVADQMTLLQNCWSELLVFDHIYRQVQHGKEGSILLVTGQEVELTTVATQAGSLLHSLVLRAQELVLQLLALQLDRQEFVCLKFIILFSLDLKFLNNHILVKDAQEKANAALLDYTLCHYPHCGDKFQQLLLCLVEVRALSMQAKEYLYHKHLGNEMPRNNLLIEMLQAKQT

[4] = compounds suppressing VP16-driven luciferase signal – cell-based, luminescence, high throughput, counter-screen for LRH-1 inverse agonist project (AID 651615); conditions: Gal4-VP16 luciferase reporter cells, at 3.6 µM, active compounds read high

Row | SMILES | inhibition [1] | inhibition [2] | inhibition [3] | inhibition [4]
1 | CCc1nc(SCC(=O)c2ccccc2)c2ccccc2n1 | 7.58% | 45.8% (active) | 55.3% (active) | -18.1%
2 | O=C(N/N=C/c1ccc(Sc2ccccn2)o1)c1cccc([N+](=O)[O-])c1 | -2.81% | 44.3% (active) | 40% | 10.4%
3 | O=C(COc1ccc2c3c(c(=O)oc2c1)CCCC3)NCCCN1CCOCC1 | 14.4% | 44.6% (active) | 45% (active) | -6.23%
4 | Nc1nc(-c2ccccc2)[nH]c(=O)c1N=O | 18.9% | 54% (active) | 49.4% (active) | -10.9%
5 | COc1ccc(CCC(=O)Nc2c(-c3ccc(N(C)C)cc3)[nH][nH]c2=O)cc1 | 4.07% | 27.3% | 37.5% | -2.18%
6 | CCCCCOc1ccc(Br)cc1CSC(=N)N | 41.5% (active) | 99.7% (active) | 66.2% (active) | 84% (active)
7 | Cc1onc(-c2ccccc2Cl)c1-c1nc(-c2ccccn2)no1 | 17.1% | 67.3% (active) | 52.7% (active) | 7.63%
8 | CN1CCN(C2=C(Cl)C(=O)N(c3ccc(Cl)c(Cl)c3)C2=O)CC1 | 11.1% | 39.3% | 41.6% | -5.07%
9 | Cc1cc(C)nc(SCC(=O)Nc2ccc(N3CCOCC3)c(Cl)c2)n1 | -5.17% | 67.5% (active) | 59.8% (active) | 35.7% (active)
10 | COc1ccc(CNC(=O)c2cccc3c(-c4cnn(C)c4)coc23)cc1OC | 12.8% | 46.2% (active) | 46% (active) | 36.4% (active)
11 | COc1cc(NC(=O)CCl)ccc(=O)c1 | 47.9% (active) | 64.7% (active) | 68.2% (active) | -57%
12 | CC(=O)Nc1cc(-c2ccccc2N(C)C)cn2c(-c3ccc(S(C)(=O)=O)cc3)cnc12 | 7.26% | 49.8% (active) | 36.5% | -14.6%
13 | Cc1cc(OCC(=O)NC2CC2)c2c(C)c(C)c(=O)oc2c1 | 13.4% | 65.4% (active) | 53.2% (active) | -21.9%
14 | O=C(Nc1nc2ccc(F)cc2s1)c1ccc([N+](=O)[O-])o1 | -101% | 0.34% | 10% | -93.2%
15 | COc1ccc(C2(C)NC(=O)N(CC(=O)Nc3ccc(C)cc3Br)C2=O)cc1OC (stereo unspecified) | 15.7% | 40.8% | 28.4% | 0.45%
16 | C/C(=N\Nc1cc(C(F)(F)F)ccc1Cl)c1ccncc1 | 2.53% | 40% | 47.6% (active) | 3.73%
17 | CC(=O)N1CCN(c2ccc(NC(=O)c3ccc([N+](=O)[O-])o3)cc2Cl)CC1 | 22.9% | 60% (active) | 65.1% (active) | -26.3%
18 | Cc1ccc(-c2csc(NC(=O)C3CCN(S(=O)(=O)c4cccs4)CC3)n2)cc1 | 15.3% | 58.5% (active) | 55.4% (active) | 47.9% (active)
19 | CCCCCOc1ccc(NC(=O)CSc2cccc3cccnc23)cc1 | -12.7% | 42.7% (active) | 26.9% | -9.81%
20 | CCn1c2ccccc2c2cc(C3C(C#N)=C(N)Oc4n[nH]c(COC)c43)ccc21 (stereo unspecified) | 44.9% (active) | 50.8% (active) | 51.7% (active) | 14.3%
21 | COc1ccc(CCNC(=O)CSc2nnc(CNc3ccc(Cl)cc3)o2)cc1OC | 1.3% | 48.7% (active) | 38.9% | -2.14%
22 | COc1ccccc1NC(=O)CN1CCN(CC(=O)Nc2ccc(S(N)(=O)=O)cc2)CC1 | 19.1% | 49.8% (active) | 47.7% (active) | -15.6%
23 | CCn1c(CN2CCN(c3ccc(Cl)cc3)CC2)nc2ccccc21 | 2.05% | 46% (active) | 36.1% | 7.76%
24 | O=C(COc1ccc(S(=O)(=O)N2CCCC2)cc1Cl)Nc1ccc2c(c1)OCO2 | 0.49% | 50.4% (active) | 37% | -9.34%
